Several values for one entry are separate records, joined by “and”; a condition that tells them apart may be missing. Identical values can stand only once. Results filed as inconclusive are left out. A call without a number means that no potency is given here. More than one record can exist for a structure, and the calls need not agree. Activity calls are given as the source filed them. Unless noted, calls come from the whole dose curve; as a rule, active = well fitted curve in the direction sought with a large enough effect; inconclusive = small, poorly fitted or top-dose-only effect, or another doubt; inactive = no such curve, though single readings can be large; an effect the other way counts as inactive or inconclusive.
How the values were obtained:
[1] = biological target: Cytochrome P450 2D6 (Homo sapiens) (UniProt P10635); test: qHTS Assay for Inhibitors and Substrates of Cytochrome P450 2D6 (AID 891); note: nearly all actives have a fitted effect of over 60% in size; note: potency is the fitted concentration of half-maximal effect
Cytochrome P450 2D6 (Homo sapiens), sequence (P10635 whole entry, looked up): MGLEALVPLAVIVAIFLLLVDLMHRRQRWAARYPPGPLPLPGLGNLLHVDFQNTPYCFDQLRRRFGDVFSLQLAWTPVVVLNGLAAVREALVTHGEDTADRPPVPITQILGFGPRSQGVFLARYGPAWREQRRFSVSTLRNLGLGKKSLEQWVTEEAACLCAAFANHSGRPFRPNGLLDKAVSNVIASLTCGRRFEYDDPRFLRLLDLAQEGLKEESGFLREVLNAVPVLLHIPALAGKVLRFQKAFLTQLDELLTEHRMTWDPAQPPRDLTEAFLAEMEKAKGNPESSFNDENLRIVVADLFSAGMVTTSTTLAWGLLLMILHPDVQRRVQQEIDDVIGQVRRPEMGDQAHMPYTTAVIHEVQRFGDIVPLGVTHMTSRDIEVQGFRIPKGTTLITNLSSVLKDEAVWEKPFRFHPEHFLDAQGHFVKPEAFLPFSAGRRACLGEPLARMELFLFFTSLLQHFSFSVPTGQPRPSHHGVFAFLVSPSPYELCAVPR
Outline: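 Human CYP2D6 (5 nM) with 30 uM Luciferin-ME EGE (at Km) in 100 mM KPO4, compound preincubated 10 min, then NADPH regeneration system for 60 min at room temperature. Luciferin read by luminescence; normalized to 1.43 uM quinidine.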

[2] = biological target: Cytochrome P450 2C19 (Homo sapiens) (UniProt P33261); test: qHTS Assay for Inhibitors and Substrates of Cytochrome P450 2C19 (AID 899); note: nearly all actives have a fitted effect of over 60% in size; note: potency is the fitted concentration of half-maximal effect
Cytochrome P450 2C19 (Homo sapiens), sequence (P33261 whole entry, looked up): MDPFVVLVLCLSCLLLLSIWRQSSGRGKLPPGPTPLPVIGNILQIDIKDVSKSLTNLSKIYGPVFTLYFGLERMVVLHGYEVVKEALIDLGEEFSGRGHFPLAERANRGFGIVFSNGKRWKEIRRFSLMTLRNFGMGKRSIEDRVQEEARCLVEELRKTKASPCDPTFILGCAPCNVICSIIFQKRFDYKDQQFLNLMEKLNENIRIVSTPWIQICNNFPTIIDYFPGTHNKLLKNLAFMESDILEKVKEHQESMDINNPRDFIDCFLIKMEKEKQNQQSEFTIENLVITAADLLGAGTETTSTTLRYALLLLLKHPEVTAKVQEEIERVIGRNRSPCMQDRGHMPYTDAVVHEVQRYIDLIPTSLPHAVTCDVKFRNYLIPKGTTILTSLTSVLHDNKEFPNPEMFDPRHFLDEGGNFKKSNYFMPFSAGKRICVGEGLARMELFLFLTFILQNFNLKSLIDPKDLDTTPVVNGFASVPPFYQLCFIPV
Outline: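 Luminescent read-out of luciferin formed from Luciferin-H EGE (10uM, equal to KM). Enzyme 5nM in 50mM KPO4; compound added, 10 min at 37C, then NADPH regenerating system for 60 min at 37C. Full inhibition defined by 57uM ketoconazole.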

[3] = qHTS Assay for Identification of Small Molecule Agonists for Thrombopoietin (TPO) Signaling Pathway (AID 917)
Outline: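 We measured Glycoprotein IIb promoter–luciferase output in IL-3-starved Ba/F3 murine cells expressing the human TPO receptor after 24 hrs at 37 C with compounds and 26 pM TPO.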

[4] = biological target: Pyruvate kinase (Leishmania mexicana) (UniProt Q27686); test: qHTS Validation Assay for Inhibitors of Leishmania Mexicana Pyruvate Kinase (AID 945)
Pyruvate kinase (Leishmania mexicana), sequence (Q27686 2-499 E452W): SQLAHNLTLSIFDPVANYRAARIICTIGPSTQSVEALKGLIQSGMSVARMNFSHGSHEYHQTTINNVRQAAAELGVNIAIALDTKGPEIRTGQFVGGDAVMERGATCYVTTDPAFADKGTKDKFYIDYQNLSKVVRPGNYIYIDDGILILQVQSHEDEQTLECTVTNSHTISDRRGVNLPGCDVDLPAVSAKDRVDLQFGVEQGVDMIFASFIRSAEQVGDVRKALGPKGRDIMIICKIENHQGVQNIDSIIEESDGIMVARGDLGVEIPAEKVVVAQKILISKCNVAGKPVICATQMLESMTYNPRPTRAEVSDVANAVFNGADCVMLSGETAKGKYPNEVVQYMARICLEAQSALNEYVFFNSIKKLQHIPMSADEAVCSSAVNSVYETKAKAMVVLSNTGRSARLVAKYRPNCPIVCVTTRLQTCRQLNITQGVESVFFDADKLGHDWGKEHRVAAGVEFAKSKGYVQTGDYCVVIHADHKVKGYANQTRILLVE
Outline: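 Mutant LmPYK (E451W), 0.2 nM, plus 0.5 mM PEP and 0.1 mM ADP in 50 mM imidazole pH 7.2 containing 0.01% Tween 20 and 0.05% BSA. Incubated 1 h at room temperature; luminescence via PKLight, normalized to DMSO.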

[5] = biological target: Pyruvate kinase PKM (Homo sapiens) (UniProt P14618); test: qHTS Assay for Activators of Human Muscle Pyruvate Kinase (AID 954; active = well fitted curve in the direction sought with a large enough effect, not every such curve was filed as active)
Pyruvate kinase PKM (Homo sapiens), sequence (P14618 whole entry, looked up): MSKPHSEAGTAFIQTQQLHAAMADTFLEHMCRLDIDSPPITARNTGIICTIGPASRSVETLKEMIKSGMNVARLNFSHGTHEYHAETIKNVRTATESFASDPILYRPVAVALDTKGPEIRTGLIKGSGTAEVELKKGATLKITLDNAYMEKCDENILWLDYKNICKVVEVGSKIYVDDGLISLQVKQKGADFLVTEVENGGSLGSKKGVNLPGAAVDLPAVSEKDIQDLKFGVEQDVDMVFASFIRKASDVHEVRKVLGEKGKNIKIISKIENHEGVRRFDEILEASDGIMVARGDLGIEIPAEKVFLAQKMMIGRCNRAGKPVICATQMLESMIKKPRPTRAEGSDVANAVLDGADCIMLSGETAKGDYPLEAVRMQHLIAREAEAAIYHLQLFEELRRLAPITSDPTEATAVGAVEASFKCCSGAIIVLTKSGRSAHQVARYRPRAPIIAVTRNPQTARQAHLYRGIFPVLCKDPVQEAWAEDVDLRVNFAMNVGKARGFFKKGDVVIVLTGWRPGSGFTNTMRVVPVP
Outline: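 Human PKM2 activity is measured as ATP generation, detected by luciferase-coupled luminescence. The enzyme (0.1 nM) acts on 0.5 mM PEP and 0.1 mM ADP for 1 h at ambient temperature; data are normalized to uninhibited and full-inhibition wells.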

[6] = biological target: alpha-glucosidase (Oryza sativa, rice) (UniProt Q653V4); test: Counterscreen for Glucocerebrosidase Inhibitors: qHTS Assay for Rice alpha-Glucosidase at pH 5.0 (AID 997)
Outline: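 Rice alpha-glucosidase (4 nM final) with 400 uM 4-methylumbelliferyl-alpha-D-glucopyranoside in citrate buffer pH 5.0, 20 min at room temperature, stopped at pH 10; fluorescence 365/440 nm, compounds 0.7 nM–77 uM, AC50 from Hill fits.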

[7] = biological target: Cytochrome P450 3A4 (Homo sapiens) (UniProt P08684); test: qHTS Assay for Inhibitors and Substrates of Cytochrome P450 3A4 (AID 884); note: series mostly up to about 57 µM; nearly all actives have a fitted effect of over 50% in size
Cytochrome P450 3A4 (Homo sapiens), sequence (P08684 whole entry, looked up): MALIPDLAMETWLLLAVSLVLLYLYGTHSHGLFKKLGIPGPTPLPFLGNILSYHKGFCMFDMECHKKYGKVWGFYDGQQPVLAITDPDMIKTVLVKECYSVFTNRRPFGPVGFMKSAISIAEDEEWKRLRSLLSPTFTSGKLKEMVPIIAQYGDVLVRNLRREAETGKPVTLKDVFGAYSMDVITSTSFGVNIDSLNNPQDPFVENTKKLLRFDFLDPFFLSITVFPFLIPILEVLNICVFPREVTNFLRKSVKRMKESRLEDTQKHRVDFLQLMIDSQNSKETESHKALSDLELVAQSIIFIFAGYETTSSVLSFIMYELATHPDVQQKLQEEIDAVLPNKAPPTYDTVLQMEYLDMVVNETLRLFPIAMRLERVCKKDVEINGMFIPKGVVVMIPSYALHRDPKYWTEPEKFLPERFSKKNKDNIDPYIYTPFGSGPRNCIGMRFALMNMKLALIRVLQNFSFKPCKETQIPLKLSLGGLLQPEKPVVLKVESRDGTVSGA
Outline: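 20 nM human CYP3A4 with 25 uM Luciferin-PPXE (at KM) in 200 mM KPO4, preincubated 10 min with compound; NADPH regeneration started a 60 min RT reaction. Luciferin detected by luminescence, normalized to 57 uM ketoconazole as full inhibition.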

[8] = biological target: RecQ-like DNA helicase BLM (Homo sapiens) (UniProt P54132); test: qHTS Validation Assay for Inhibitors of Bloom's syndrome helicase (BLM) (AID 2364)
RecQ-like DNA helicase BLM (Homo sapiens), sequence (P54132 whole entry, looked up): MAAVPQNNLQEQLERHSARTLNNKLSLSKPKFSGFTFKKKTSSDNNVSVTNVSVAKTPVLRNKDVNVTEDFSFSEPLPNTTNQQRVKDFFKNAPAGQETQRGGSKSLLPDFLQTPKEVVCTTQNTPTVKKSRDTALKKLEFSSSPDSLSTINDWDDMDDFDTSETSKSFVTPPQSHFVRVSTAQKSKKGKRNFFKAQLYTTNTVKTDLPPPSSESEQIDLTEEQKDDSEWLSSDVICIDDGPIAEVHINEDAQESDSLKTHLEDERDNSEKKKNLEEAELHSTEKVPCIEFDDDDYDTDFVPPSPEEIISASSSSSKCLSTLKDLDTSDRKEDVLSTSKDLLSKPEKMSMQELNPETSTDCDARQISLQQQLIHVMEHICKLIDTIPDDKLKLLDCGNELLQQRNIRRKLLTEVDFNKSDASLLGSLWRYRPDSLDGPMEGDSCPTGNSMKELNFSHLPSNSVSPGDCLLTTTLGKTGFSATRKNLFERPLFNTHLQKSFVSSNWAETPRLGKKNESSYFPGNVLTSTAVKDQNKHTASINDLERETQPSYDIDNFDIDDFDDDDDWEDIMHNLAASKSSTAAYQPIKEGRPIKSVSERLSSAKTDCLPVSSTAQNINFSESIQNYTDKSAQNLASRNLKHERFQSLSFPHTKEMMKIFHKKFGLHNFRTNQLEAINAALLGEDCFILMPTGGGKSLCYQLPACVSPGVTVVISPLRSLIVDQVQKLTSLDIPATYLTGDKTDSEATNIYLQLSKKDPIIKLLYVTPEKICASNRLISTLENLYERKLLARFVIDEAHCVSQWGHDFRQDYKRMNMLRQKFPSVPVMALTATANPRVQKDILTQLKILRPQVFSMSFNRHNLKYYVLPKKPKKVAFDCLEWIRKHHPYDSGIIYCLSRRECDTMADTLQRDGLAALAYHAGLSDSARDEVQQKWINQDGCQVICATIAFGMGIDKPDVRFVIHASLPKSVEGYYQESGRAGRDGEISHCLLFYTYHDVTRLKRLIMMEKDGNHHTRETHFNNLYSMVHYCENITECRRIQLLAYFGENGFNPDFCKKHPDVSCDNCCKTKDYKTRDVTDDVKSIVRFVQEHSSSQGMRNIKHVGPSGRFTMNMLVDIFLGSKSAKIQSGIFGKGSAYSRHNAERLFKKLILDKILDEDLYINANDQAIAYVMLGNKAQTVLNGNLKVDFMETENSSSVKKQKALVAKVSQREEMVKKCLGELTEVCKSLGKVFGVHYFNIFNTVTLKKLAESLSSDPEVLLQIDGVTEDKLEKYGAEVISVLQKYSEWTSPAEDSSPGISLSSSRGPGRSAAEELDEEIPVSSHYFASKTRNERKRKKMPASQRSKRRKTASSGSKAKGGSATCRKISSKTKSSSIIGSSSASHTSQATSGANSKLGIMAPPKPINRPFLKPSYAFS
Outline: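 50 nM BLM preincubated 15 min at room temperature with compound in pH 8.0 Tris buffer containing 2.5 ug/ml poly(dI-dC); started with 200 nM TAMRA/BHQ-2 forked duplex and 2 mM ATP (final). Unwinding read as TAMRA fluorescence increase, two reads 2 h apart.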

[9] = Validation screen for small molecules that induce DNA re-replication in MCF 10A normal breast cells (AID 463097); note: nearly all actives have a fitted effect of over 60% in size
Outline: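 DNA re-replication was detected as a rise in nuclei with elevated Hoechst fluorescence after a 48 hr compound exposure of MCF 10A cells at 37 C.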

[10] = biological target: M-phase phosphoprotein 8 (Homo sapiens) (UniProt Q99549); test: qHTS Validation Assay for Inhibitors for MPP8 Chromodomain Interactions with Methylated Histone Tails (AID 488949);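 note: AlphaScreen signal from MPP8 chromodomain bound to biotinylated H3K9me3 peptide; top concentration of the series differs between compounds; nearly all actives have a fitted effect of over 55% in size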
M-phase phosphoprotein 8 (Homo sapiens), sequence (Q99549 whole entry, looked up): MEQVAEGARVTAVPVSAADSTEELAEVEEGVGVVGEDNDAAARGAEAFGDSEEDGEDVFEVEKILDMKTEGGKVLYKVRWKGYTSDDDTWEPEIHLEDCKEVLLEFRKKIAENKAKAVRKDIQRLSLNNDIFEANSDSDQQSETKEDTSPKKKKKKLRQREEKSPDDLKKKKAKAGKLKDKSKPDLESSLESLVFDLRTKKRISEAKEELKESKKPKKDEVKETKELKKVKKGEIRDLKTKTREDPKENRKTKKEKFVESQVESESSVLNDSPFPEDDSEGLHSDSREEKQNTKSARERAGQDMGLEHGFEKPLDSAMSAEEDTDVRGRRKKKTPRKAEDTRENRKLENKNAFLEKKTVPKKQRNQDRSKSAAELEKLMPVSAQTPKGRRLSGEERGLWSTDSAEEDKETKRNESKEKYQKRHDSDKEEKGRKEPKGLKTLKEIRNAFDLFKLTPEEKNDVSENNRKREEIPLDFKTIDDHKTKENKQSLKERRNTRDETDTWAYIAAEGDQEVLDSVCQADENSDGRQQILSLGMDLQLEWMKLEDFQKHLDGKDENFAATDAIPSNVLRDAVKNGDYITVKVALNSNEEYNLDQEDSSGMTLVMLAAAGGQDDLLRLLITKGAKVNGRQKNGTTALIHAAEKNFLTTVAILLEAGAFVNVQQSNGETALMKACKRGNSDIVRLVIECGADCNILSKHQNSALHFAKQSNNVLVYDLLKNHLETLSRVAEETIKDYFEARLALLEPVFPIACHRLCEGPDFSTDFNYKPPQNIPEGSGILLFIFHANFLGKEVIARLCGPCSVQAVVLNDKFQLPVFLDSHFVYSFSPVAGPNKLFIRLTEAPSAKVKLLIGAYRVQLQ
Outline: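 Disruption of the preformed MPP8–trimethyl-H3K9 peptide complex (both 50 nM, 30 min, RT) is measured after 30 min compound exposure, using AlphaScreen proximity beads; aurintricarboxylic acid titration serves as plate control.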

CN(CCOc1ccc(C[C@H](Nc2ccccc2C(=O)c2ccccc2)C(=O)O)cc1)c1ccccn1
Potency [1]: inactive and 31.6 nM (active) | Potency [2]: inactive and 3.98 µM (active) | outcome [3]: inactive | Potency [4]: inactive | outcome [5]: inactive | outcome [6]: inactive

COC1=C(OC)C(=O)C(C/C=C(\C)CC/C=C(\C)CC/C=C(\C)CC/C=C(/C)CC/C=C(\C)CC/C=C(\C)CC/C=C(\C)CC/C=C(\C)CC/C=C(\C)CCC=C(C)C)=C(C)C1=O
Potency [7]: inactive

C[C@H]1CC2[C@@H]3CCC4=CC(=O)C=C[C@]4(C)[C@@]3(F)[C@@H](O)C[C@]2(C)[C@@]1(O)C(=O)CO (stereo not given in full)
Potency [8]: inactive | outcome [9]: inactive | Potency [10]: inactive

— PubChem BioAssay (NCATS)
